RE007 growth inh: less growth of the S. pombe RE007 Vpr strain. S. pombe RE007 Vpr strain, BacTiter-Glo ATP luminescence, 24 h. Potency, µM (highest dose often 92.2 µM), for inactives: at the highest dose activity change, negative = less growth, actives largely listed as inhibitors. hit rate 0.21% among 360,000; active = well fitted falling curve with a large enough effect; inconclusive = small, poorly fitted or top-dose-only effect; inactive = no such curve, though single readings can be large or run the other way; also: % is scaled to controls: 0 for no effect and ±100 for the full control effect; nearly all actives have a fitted effect of over 50% in size
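Fission yeast strain RE007, carrying one chromosomally integrated HIV-1 vpr copy, was seeded at OD 0.01 in PMG+AL medium with 23 nL pinned compound. After 24 h at 30 °C and 99% humidity, viability was read by BacTiter-Glo luminescence.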
Pf growth 96h: P. falciparum growth inhibition at 96 hours; P. falciparum luciferase reporter growth, 96 h; hit rate 6.9% among 320,000; AID 504834; Potency, µM (top dose mostly 28.7 µM), inactives show top-dose activity change, negative = inhibition, actives largely listed as inhibitors; active = well fitted inhibition curve with a large enough effect; inconclusive = small, poorly fitted or top-dose-only effect, or another doubt; inactive = no such curve, though single readings can be large or run the other way; also: % is scaled to controls: 0 for no effect and ±100 for the full control effect
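P. falciparum expressing integrated firefly luciferase grown in erythrocytes (2% hematocrit, 0.05% parasitemia final) with compounds for 96 hours at 37 C, 5% CO2. Growth inhibition read as loss of luminescence after adding luciferase detection reagent.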
NS1 function inh: inhibitors of influenza NS1 protein function | Potency, µM (top dose mostly 46.1 µM), for inactives: at the top dose activity, positive = more growth | hit rate 0.4% among 270,000; also: actives are rising curves; nearly all actives have a fitted effect of over 50% in size
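OD600 was taken as the measure of yeast growth restored by compound in an NS1-expressing S. cerevisiae strain. Cells had been washed out of glucose medium and diluted 1:100 into galactose -URA medium, pH 6.0.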
SARS PLpro yeast: SARS-CoV PLP inhibition in yeast | S. cerevisiae expressing SARS-CoV PLpro, growth rescue | Potency, µM (series often up to 32.9 µM), for inactives: at the highest dose activity, positive = growth rescue, usual class: activators | hit rate 0.19% among 330,000; also: 0% is about no effect; nearly all actives have a fitted effect of over 55% in size
Pf growth 48h: inhibits P. falciparum growth in the first generation, 48 h; hit rate 5.9% among 310,000; P. falciparum luciferase growth in erythrocytes, 48 h; Potency, µM (series often up to 28.7 µM), without a hit: top-dose activity change, negative = inhibition, most hits filed as inhibitors; active = well fitted inhibition curve with a large enough effect; inconclusive = small, poorly fitted or top-dose-only effect, or another doubt; inactive = no such curve, though single readings can be large or run the other way; also: % is scaled to controls: 0 for no effect and ±100 for the full control effect
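Here the parasites carry a stable luciferase gene and grow inside erythrocytes in Albumax-based RPMI medium with compound for one erythrocytic cycle. Activity is scored as loss of luminescent signal.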
* hit, by the source's call; ? = inconclusive; / = not tested or not shown; [ ] = dose if it differs, or a comment. Sampled rows, rich in hits. Any-hit rate of the full collection: about 9.5%. Unless noted, calls follow the shape of the full dose curve. Potency is read from the fitted curve at half-maximal effect.

SMILES	RE007 growth inh	Pf growth 96h	NS1 function inh	SARS PLpro yeast	Pf growth 48h
Cc1nnc(SCc2cc(=O)oc3ccc4ccccc4c23)n1Cc1ccccc1	3.7%	-13.5%	1.1%	-14.0%	1.5%
COc1ccc(C2Nc3ccccc3C(=O)N2c2ccc(C)cc2)cc1Cn1nnc2ccccc21 (configuration not stated)	2.8%	?	21.7%	2.9%	13.1µM*
CC(=O)Nc1ccc(NC(=O)C(C)OC(=O)CNS(=O)(=O)c2ccc(Br)cc2Cl)cc1 (configuration not stated)	21.3%	25.9%	-9.4%	-1.1%	18.2%
O=C(Cc1c(F)cccc1Cl)N1CCN(S(=O)(=O)c2cccc(F)c2)CC1	2.1%	?	/	-0.1%	?
Cc1cccc(C)c1N=C1NN=C(c2ccccc2F)CS1	?	?	3.1%	27.0%	-2.1%
CCC(C)NS(=O)(=O)c1ccc(NC(=O)C2CCN(C(=O)c3ccco3)CC2)cc1 (configuration not stated)	32.5%	-1.2%	-3.7%	-3.4%	-4.1%
CC(CC12CC3CC(CC(C3)C1)C2)NCc1ccccc1O (configuration not stated)	-2.2%	9.28µM*	-21.7%	1.0%	?
CNCCC(Oc1ccccc1C)c1ccccc1 (configuration not stated)	/	?	-3.1%	/	?
O=C1C(=O)c2cccc3cccc1c23	?	6.57µM*	/	-12.0%	10.4µM*
Oc1ccc(CN2CCc3ccccc3C2)c2cccnc12	?	3.7µM*	-37.3%	/	?
COc1ccc(N2C(=O)CC(N3CCCCC3)C2=O)cc1 (configuration not stated)	17.8µM*	-29.7%	/	-5.3%	8.2%
O=C(NCC(c1ccco1)N1CCCC1)c1cccc(NS(=O)(=O)c2ccccc2)c1 (configuration not stated)	-11.9%	?	/	/	10.4µM*
CSc1cccc(NC(=O)CCCn2c(=O)c3cccn3c3cccnc32)c1	1.3%	11.1%	8.9%	?	?
N=c1c(C(=O)NCC2CCCO2)cc2c(=O)n3ccccc3nc2n1C1CCCCC1 (configuration not stated)	-9.0%	2.62µM*	20.7%	5.3%	-6.8%
Cc1nc(C)c(-c2csc(Nc3ccc(N)cc3)n2)s1	-5.4%	33.8%	-5.3%	-9.7%	18.7%
Cc1cc(OC2CCCCC2)nc(NCc2ccccc2)n1	14.5%	5.22µM*	-17.2%	-0.8%	?
CC1(C)Nc2ccc(O)cc2-c2c1ssc2=S	-14.5%	8.28µM*	-11.4%	8.1%	?
CS(=O)(=O)c1ccc(-c2nnc(NC(=O)c3ccc(S(=O)(=O)N4CCCC4)cc3)o2)cc1	13.9%	7.38µM*	/	17.2%	13.1µM*
Cc1ccc(S(=O)(=O)c2cc3cc(Br)ccc3oc2=O)cc1	-0.4%	1.65µM*	10.4%	13.3%	34.8%
CCN(CC)S(=O)(=O)c1ccc(/C=C/C(=O)O)cc1	-10.3%	2.7%	/	3.3%	16.4%
CCN(CC)C(=O)C1CCCN(C(=O)c2cc(COc3cccc(OC)c3)on2)C1 (configuration not stated)	-13.2%	9.28µM*	-0.2%	1.7%	20.2%
COc1ccc(CCNC(=O)C2CCCN(c3nn4c(=O)cc(C)nc4s3)C2)cc1OC (configuration not stated)	8.9%	?	-0.1%	-5.2%	?
COC(=O)c1sccc1NC(=O)Nc1cccc(OC)c1	31.6µM*	-1.8%	-36.1%	-11.3%	16.7%
Nn1c(-c2cccs2)nc2sc3c(c2c1=O)CCCC3	?	269.5%	-9.4%	-12.6%	239.9%
CCSc1nc2c(c(-c3ccc(C)o3)c1C#N)CCCC2	-9.3%	-19.3%	-7.9%	-13.0%	-24.4%
SMILES	RE007 growth inh	Pf growth 96h	NS1 function inh	SARS PLpro yeast	Pf growth 48h
CCc1noc(C)c1C(=O)OC(C)C(=O)c1c(C)[nH]c2ccccc12 (configuration not stated)	6.4%	?	/	-7.3%	?
CCOc1ccc(-n2c(N)c(-c3nc4ccccc4[nH]3)sc2=S)cc1	4.3%	/	15.0%	-4.6%	-20.2%
CON(C)S(=O)(=O)c1cccc(C(=O)NC2CCSc3ccccc32)c1 (configuration not stated)	12.0%	-28.4%	-13.4%	2.5%	-27.1%
COc1ccc(CNCC(O)(c2ccccc2)c2ccccc2)cc1	3.6%	0.0%	-1.3%	0.7%	0.0%
COc1cccc(N2CCN(S(=O)(=O)c3cc4c(cc3C)N(C)CCO4)CC2)c1	-8.5%	-0.4%	?	-24.3%	?
COc1ccc2oc(=O)c(C(=O)N3CCN(c4ccccc4C)CC3)cc2c1	9.3%	/	-22.7%	-0.8%	3.8%
COc1ccc(C2C(C#N)=C(C)NC(C)=C2C(=O)OC(C)C)c(OC)c1 (configuration not stated)	-8.0%	4.65µM*	/	-3.8%	7.38µM*
CC(=O)NC12CC3CC(C1)CC(C(=O)OCC(=O)Nc1ncc(Cl)cc1Cl)(C3)C2	3.5%	11.7µM*	-0.6%	-5.7%	?
CCc1ccc(CNCc2ccc(OCC(O)CN(C)Cc3ccccc3)cc2)nc1 (configuration not stated)	-7.8%	?	6.1%	0.3%	?
CCC(=O)Oc1ccc(C(=O)Nc2ccc3c(c2)C(=O)N(C2CCCCC2)C3=O)cc1	15.5%	10.4µM*	4.6%	3.9%	/
Cc1nnc(SCc2cc(=O)oc3cc(O)ccc23)n1Cc1ccccc1	5.1%	2.08µM*	5.1%	14.4%	?
O=C(O)c1cc(N/N=C/C=C/c2ccccc2[N+](=O)[O-])ccc1Cl	-15.7%	494.5%	8.1%	0.8%	313.3%
COc1cc2[nH]c(=S)nc(NCc3ccc(Cl)cc3)c2cc1OC	-7.8%	?	2.2%	-0.5%	11.7µM*
CC(C)(C)c1ccc(C(=O)Nc2ccc(C(=O)NCc3cccnc3)cc2)cc1	3.4%	-1.0%	-1.5%	0.2%	6.57µM*
CCn1nc(C)cc1C(=O)n1nc(C)c(Sc2ncccn2)c1C	-7.2%	7.2%	0.8%	0.7%	23.5%
Cc1cc(C)nc(-n2nc(C)cc2NC(=O)CN2CCC(C)CC2)n1	?	2.33µM*	-12.8%	11.8%	?
COCCN1Cc2cc3cc(C)ccc3nc2SC1=Nc1cccc(OC)c1	5.9%	0.7%	/	-1.9%	14.7µM*
COC(=O)/C=c1/s/c(=C(\C#N)C(=O)NCc2ccco2)n(-c2ccccc2)c1=O	18.5%	6.57µM*	20.7%	1.3%	-11.4%
Cc1cccc(-c2cc(C(=O)Nc3cccnc3)c3ccccc3n2)c1	0.3%	?	-41.4%	-9.8%	?
